From ChEMBL document CHEMBL4296182, “CO-ADD screening of NIH NCI Diversity Set V”

Test system: Staphylococcus aureus
Assay: Antibacterial activity against Staphylococcus aureus MRSA ATCC 43300 (CO-ADD:GP_020); MIC in CAMBH media using NBS plates, by Resazurin F(560/590)
Type: functional
Conditions: Concentration 20 uM, ASSAY_TEST Inhibition of Bacterial Growth, detection method Resazurin, Fluorescence (ex560/em590), MEDIA CAMHB, plate type 384well, CORNING #3640, time 18 hr

Structure (SMILES)	Inhibition [%]
CCOC(=O)N1C/C(=C\c2ccccc2)C(=O)/C(=C/c2ccccc2)C1	10.93
COc1cc(-c2ccc(Nc3ccccc3C(=O)O)c(OC)c2)ccc1Nc1ccccc1C(=O)O	0.05
COC1OC2COC(c3ccccc3)OC2C(=O)C1NC(=O)c1ccccc1 (stereo not drawn)	8.72
NC(=O)Nc1ccc(Nc2ccccc2)cc1	15.79
CCOC(=O)c1c(C)nc(C)c(C(=O)OCC)c1-c1cccnc1	-3.54
COC(=O)c1cc(C)c(C)cc1NC1OC(CO)C(O)C1O (stereo not drawn)	-3.53
CN(C)C(=S)/N=c1\ssc(=S)n1Cc1ccco1	13.2
O=C(O)/C=C\c1cc2c(cc1[N+](=O)[O-])OCO2	16.17
CSC(=N)NS(=O)(=O)c1ccc(NC(C)=O)cc1	1.24
COc1cc(NC(C)=O)c2ncccc2c1NC(C)=O	3.21
CSc1nc(O)nnc1Sc1ccccc1	-5.45
NC(=S)N/N=C/c1cc(-c2cccc(N)c2)ccn1	-5.52
CC1(c2ccc3ccccc3c2)CCC(=O)O1 (stereo not drawn)	11.1
CC1=C(O)C(=O)C(c2c(C)cc(C)c(Br)c2C)=C(O)C1=O	15.91
C(=C\CSc1ccccn1)/CSc1ccccn1	10.81
Clc1nc(Oc2ccccc2)nc(-c2cn(-c3ccccc3)c3ccccc23)n1	2.81
COC(=O)C1=CC(=O)N2CCN=C2S1	6.62
COC(=O)C1=C(C)NC(C)=C(C(=O)OC)C(N2C(=O)CCC2=O)C1 (stereo not drawn)	18.88
O=S(=O)(O)c1ccc(/N=N/c2ccccc2)cc1	-3.11
CC(C)CNC(=O)/C=C\C(=O)O	-0.87

Structure (SMILES)	Inhibition [%]
CSc1nc(O)cc(Cl)n1	-1.6
N#CNC(=N)c1ccccc1	0.25
O=C1CCCc2cc3c(cc21)CC1(C3)Cc2cc3c(cc2C1)C(=O)CCC3	15.97
Cc1ccc(C(=N)Nc2ccccc2)cc1	11.04
c1ccc(-c2cc3ccccc3[nH]2)cc1 [2-PHENYL-1H-INDOLE]	0.91
Nc1ccc(Br)cc1Br	10.2
CCOC(=O)c1c(C)oc(C)c(C(=O)OCC)c1=O	10.05
CCCn1cnc2c(Sc3c([N+](=O)[O-])ncn3C)nc(N)nc21	-2.1
CN(C)C(=O)OCC1COc2ccccc2O1 (stereo not drawn)	14.89
Cc1cc(NC(=O)c2ccccc2)c(Cl)cc1N	13.14
Cc1ccc(/N=N/c2c(N)nn(-c3ccccc3)c2N)cc1	4.28
Cn1ncc2c(Nc3ccc(O)cc3)nc(Cl)nc21	6.63
O=C(O)c1ccc(O)c(O)c1 [PROTOCATECHUIC ACID]	11.87
CC(=O)Nc1ccc(Cc2nc3c(=O)n(C)c(=O)n(C)c3[nH]2)cc1	10.98
C=CCNC(=S)N1CCN(c2ccccc2Cl)CC1	6.69
CCNc1nn2ccccc2c1/C=C(/C#N)C(=O)OCC	10.32
Nc1cnc(Nc2ccc(Br)cc2)nc1N.O=S(=O)(O)O	3.44
CC(=O)OCCN1c2ccccc2Sc2cnccc21	-12.23
c1ccc2cc(OCCOCCOc3ccc4ccccc4c3)ccc2c1	11.38

Test system: Acinetobacter baumannii
Assay: Antibacterial activity against Acinetobacter baumannii ATCC 19606 (CO-ADD:GN_034); MIC in CAMBH media using NBS plates, by Resazurin F(560/590)
Type: functional
Conditions: Concentration 20 uM, ASSAY_TEST Inhibition of Bacterial Growth, detection method Resazurin, Fluorescence (ex560/em590), MEDIA CAMHB, plate type 384well, CORNING #3640, time 18 hr

Structure (SMILES)	Inhibition [%]
CCOC(=O)N1C/C(=C\c2ccccc2)C(=O)/C(=C/c2ccccc2)C1	7.26
COc1cc(-c2ccc(Nc3ccccc3C(=O)O)c(OC)c2)ccc1Nc1ccccc1C(=O)O	8.67
COC1OC2COC(c3ccccc3)OC2C(=O)C1NC(=O)c1ccccc1 (stereo not drawn)	4.09
NC(=O)Nc1ccc(Nc2ccccc2)cc1	-8.02
CCOC(=O)c1c(C)nc(C)c(C(=O)OCC)c1-c1cccnc1	13
COC(=O)c1cc(C)c(C)cc1NC1OC(CO)C(O)C1O (stereo not drawn)	7.51
CN(C)C(=S)/N=c1\ssc(=S)n1Cc1ccco1	6.63
O=C(O)/C=C\c1cc2c(cc1[N+](=O)[O-])OCO2	-13.7
CSC(=N)NS(=O)(=O)c1ccc(NC(C)=O)cc1	-21.01
COc1cc(NC(C)=O)c2ncccc2c1NC(C)=O	8.89
CSc1nc(O)nnc1Sc1ccccc1	-15.47
NC(=S)N/N=C/c1cc(-c2cccc(N)c2)ccn1	27.53
CC1(c2ccc3ccccc3c2)CCC(=O)O1 (stereo not drawn)	-6.13
CC1=C(O)C(=O)C(c2c(C)cc(C)c(Br)c2C)=C(O)C1=O	1.25
C(=C\CSc1ccccn1)/CSc1ccccn1	-13.92
Clc1nc(Oc2ccccc2)nc(-c2cn(-c3ccccc3)c3ccccc23)n1	4.85
COC(=O)C1=CC(=O)N2CCN=C2S1	15.89
COC(=O)C1=C(C)NC(C)=C(C(=O)OC)C(N2C(=O)CCC2=O)C1 (stereo not drawn)	6.44
O=S(=O)(O)c1ccc(/N=N/c2ccccc2)cc1	7.18
CC(C)CNC(=O)/C=C\C(=O)O	-6.9

Structure (SMILES)	Inhibition [%]
CSc1nc(O)cc(Cl)n1	-4.84
N#CNC(=N)c1ccccc1	1.21
O=C1CCCc2cc3c(cc21)CC1(C3)Cc2cc3c(cc2C1)C(=O)CCC3	-9.78
Cc1ccc(C(=N)Nc2ccccc2)cc1	15.63
c1ccc(-c2cc3ccccc3[nH]2)cc1 [2-PHENYL-1H-INDOLE]	-19.68
Nc1ccc(Br)cc1Br	5.55
CCOC(=O)c1c(C)oc(C)c(C(=O)OCC)c1=O	8.54
CCCn1cnc2c(Sc3c([N+](=O)[O-])ncn3C)nc(N)nc21	-3.75
CN(C)C(=O)OCC1COc2ccccc2O1 (stereo not drawn)	-13.85
Cc1cc(NC(=O)c2ccccc2)c(Cl)cc1N	13.32
Cc1ccc(/N=N/c2c(N)nn(-c3ccccc3)c2N)cc1	-1.05
Cn1ncc2c(Nc3ccc(O)cc3)nc(Cl)nc21	8.39
O=C(O)c1ccc(O)c(O)c1 [PROTOCATECHUIC ACID]	-8.73
CC(=O)Nc1ccc(Cc2nc3c(=O)n(C)c(=O)n(C)c3[nH]2)cc1	-13.87
C=CCNC(=S)N1CCN(c2ccccc2Cl)CC1	9.34
CCNc1nn2ccccc2c1/C=C(/C#N)C(=O)OCC	-16.65
Nc1cnc(Nc2ccc(Br)cc2)nc1N.O=S(=O)(O)O	7.82
CC(=O)OCCN1c2ccccc2Sc2cnccc21	-1.85
c1ccc2cc(OCCOCCOc3ccc4ccccc4c3)ccc2c1	0.36
